Data: PubChem BioAssay (NCI)
The panel holds about 79,000 compounds, 15% with a hit somewhere; the sample as a whole holds those more often. Cut-off read from the data, not from the text of the source: active = growth inhibition above about 70%; inactive = the rest.

Columns and labels:
[1] = NCI Yeast Anticancer Drug Screen. Data for the rad50 strain (AID 155);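 note: 0% = growth of vehicle-only cultures of the same strain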; conditions: S. cerevisiae rad50 strain growth inhibition; at 50.0 µM; active compounds read high
In short: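 Readout: growth inhibition relative to vehicle-treated cultures. Compound exposure was carried out in a genetically defined yeast strain deficient in DNA damage repair.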

[2] = NCI Yeast Anticancer Drug Screen. Data for the mec2-1 strain (AID 157); conditions: S. cerevisiae mec2-1 strain, at 50.0 µM, active compounds read high
In short: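 Compounds were applied to mec2-1 yeast cells. Their growth was then compared with that of vehicle-treated cultures to give growth inhibition.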

[3] = NCI Yeast Anticancer Drug Screen. Data for the sgs1 mgt1 strain (AID 161);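 note: 0% = growth of cultures given vehicle only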; conditions: S. cerevisiae sgs1 mgt1 strain, at 50.0 µM, active compounds read high
In short: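 Growth of a repair-deficient yeast mutant was monitored after compound treatment and expressed as inhibition relative to vehicle-treated cultures.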

[4] = NCI Yeast Anticancer Drug Screen. Data for the cln2 rad14 strain (AID 165);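 note: 0% = growth equal to vehicle treated cultures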; conditions: S. cerevisiae cln2 rad14 strain, at 50.0 µM, active compounds read high
In short: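 Strain: cln2 rad14 yeast, altered in cell cycle control and DNA damage repair. Read-out: growth inhibition vs vehicle.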

[5] = NCI Yeast Anticancer Drug Screen. Data for the bub3 strain (AID 167); conditions: S. cerevisiae bub3 mutant strain, at 50.0 µM, active compounds read high
In short: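 Readout: yeast growth inhibition, expressed relative to vehicle-only wells. The test organism is a mutant strain from a panel with lesions in DNA repair or checkpoint genes.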

[6] = NCI Yeast Anticancer Drug Screen. Data for the mlh1 rad18 strain (AID 175); conditions: S. cerevisiae mlh1 rad18 strain growth inhibition; at 50.0 µM; active compounds read high
In short: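 A repair-deficient yeast strain is exposed to test compound, and growth is scored relative to vehicle-treated controls.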

Measured: growth inhibition

NC(CSS(=O)(=O)O)=NCCCCC1CCCCC1
inactive: [1] -6.3% | [2] -2.75% | [3] 7.35% | [4] -6.25% | [5] 0.1% | [6] 16.4%

O=C(CCC(CCC(=O)c1ccccc1)[N+](=O)[O-])c1ccccc1
inactive: [1] 3.15% | [2] -10.8% | [3] 7.65% | [4] 4.55% | [5] 14.2% | [6] 20.5%

CCCCCC(=O)Cc1cc(O)cc2c1C(=O)Oc1cc(O)c(C(=O)O)c(CCCCC)c1O2
inactive: [1] 26.1% | [2] 7.45% | [3] 32% | [4] 17.8% | [5] 16.4% | [6] 16.9%

CN(Cc1c(O)ccc2ccccc12)Cc1c[nH]c2ccccc12
inactive: [1] 20.4% | [2] -13.8% | [3] 0.5% | [4] -46.5% | [5] 6.9% | [6] 13.4%

COC(=O)CCC1(CCC(=O)OC)CCCCCCC(CCC(=O)OC)(CCC(=O)OC)C(=O)C1=O
inactive: [1] -11.6% | [2] -0.5% | [3] -1.25% | [4] -2.45% | [5] 5.25% | [6] 19.8%

O=C1C=C(Nc2nc(C(=O)O)cc(=O)[nH]2)c2ccccc2C1=O
inactive: [1] 8.7% | [2] -15.2% | [3] -29.3% | [4] 15.9% | [5] -25.6% | [6] -24.6%

c1ccc(-c2cc(-c3ccccc3)nc(-c3ccccc3)c2)cc1
inactive: [1] -7.2% | [2] -4.05% | [3] 10.1% | [4] -33% | [5] 9.65% | [6] 1.6%

CC(C)Oc1ccc(CCOC(=O)Nc2cccc3ccccc23)cc1
inactive: [1] -0.5% | [2] 0.85% | [3] 2% | [4] 6.65% | [5] 3.8% | [6] 9.5%

O=C(NN1C(=O)C(Cl)C1c1cccc(O)c1)c1ccccc1O (stereo unspecified)
inactive: [1] -47.5% | [2] -34% | [3] -32.8% | [4] 5.55% | [5] -29.2% | [6] -39.1%

CCCCCCCCCCCCCCCCCC(=O)Oc1ccc(OCc2ccccc2)cc1
inactive: [1] -13.5% | [2] -25.6% | [3] -11.4% | [4] 16.2% | [5] -11.4% | [6] -16.6%

CCCC1OC(C2CC=CCC2C)OCC1CC (stereo unspecified)
inactive: [1] -9.25% | [2] 6.55% | [3] 2.95% | [4] -17.9% | [5] -3.45% | [6] -46%

CS(=O)(=O)N/N=C/C1C=CC=CC1 (stereo unspecified)
inactive: [1] -6.9% | [2] 0.7% | [3] -6.25% | [4] -24.4% | [5] -12.2% | [6] -26.6%

c1ccc(SC2(Sc3ccccc3)CCCC2)cc1
inactive: [1] -9.15% | [2] -22.1% | [3] -12.2% | [4] -0.5% | [5] -24.6% | [6] -17.4%

COc1ccc(C(C)Nc2cc(OC)c(OC)c(OC)c2)cc1 (stereo unspecified)
inactive: [1] -20.2% | [2] -14.1% | [3] -3.15% | [4] 5.5% | [5] -10.3% | [6] -15.1%

O=c1n(-c2ccccc2)c(=O)n2c(=O)n(-c3ccccc3)c(=O)n12
inactive: [1] -23.4% | [2] -1.55% | [3] -10.7% | [4] -44.9% | [5] -9% | [6] 1.15%

Nc1cc2c3c(cccc3c1)NC2=O
inactive: [1] 47.5% | [2] 14.4% | [3] 17.9% | [4] 11% | [5] -1.5% | [6] -12.9%

CN(C)CCCNc1ccc([N+](=O)[O-])c2nc3ccccc3c(N)c12
inactive: [1] -2.1% | [2] -64.7% | [3] 6.45% | [4] -0.5% | [5] -11.4% | [6] 65.6%

CC(=O)OC1CCCC2CCCC21 (stereo unspecified)
inactive: [1] 0.2% | [2] 5.2% | [3] 1.25% | [4] -5.7% | [5] -2.35% | [6] -3.75%

COc1cc(C2c3cc4c(cc3OC(Nc3ccccc3)C2C)OCO4)cc(OC)c1OC (stereo unspecified)
inactive: [1] -12.7% | [2] 5.6% | [3] 2.95% | [4] -10.6% | [5] -6.5% | [6] 20.8%

c1ccc2cc(N3CCOCC3)ccc2c1
inactive: [1] -19.1% | [2] -27.4% | [3] -7.3% | [4] -19.9% | [5] -22.8% | [6] 2.3%

COc1ccccc1-c1coc2c(ccc3oc(C(C)C)cc32)c1=O
inactive: [1] -19.2% | [2] 20% | [3] 3.25% | [4] -52% | [5] -0.5% | [6] 22.6%
